Bioassay records as filed in PubChem BioAssay.
Most compounds without a hit are left out; they make up all but 5.2% or so of the library.
Sfp PPTase inh – qHTS Assay for Inhibitors of Bacillus subtilis Sfp phosphopantetheinyl transferase (PPTase). 4'-phosphopantetheinyl transferase ffp (Bacillus subtilis), Q9F4F7. Biochemical Sfp PPTase activity, qHTS. Potency, µM, without a hit: largest response in the series, negative = inhibition, most hits filed as inhibitors. 310,000 compounds, 3.5% hits;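 further: the enzyme is Sfp with the accession as filed and its product quenches rhodamine fluorescence; potency means the concentration at half of the fitted maximal effect; 0% = enzyme reaction without inhibitor and -100% = no enzyme wells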
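Reaction rates are the 30-min fluorescence difference (ex 525, em 598 nm) in wells containing 15 nM Sfp, 5 uM rhodamine-CoA and 12.5 uM BHQ-2-YbbR at pH 7.6 with 10 mM MgCl2.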
Coupling enz – qHTS Assay for Inhibitors of Fructose-1,6-bisphosphate Aldolase from Giardia Lamblia: Coupling assay counterscreen | AID 2472, 2010 | coupling enzyme system counterscreen, AmpLite Red fluorescence | 290,000 compounds, 0.67% hits | activity change, negative = inhibition, % at 58.2 µM, hits read low; in the data active means activity change below about -30%
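Coupling enzymes only (glyceraldehyde-3-phosphate) + compound, at 57.5 uM final, 10 min RT; add substrate/coupling/AmpLite Red mix, 20 min RT; fluorescence ex 525/em 598 nm. Actives flag coupling-system interference.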
Tau ThT inhib – qHTS for Inhibitors of Tau Fibril Formation, Thioflavin T Binding; Microtubule-associated protein tau (Homo sapiens), P10636; recombinant tau K18 P301L, heparin-induced fibrillization, ThT fluorescence; Potency, µM (top dose mostly 57.4 µM), for the others: at the top dose activity, negative = inhibition, most hits filed as inhibitors; 270,000 compounds, 2.1% hits; further: potency means the concentration at half of the fitted maximal effect; nearly all actives have a fitted effect of over 55% in size
Target sequence (P10636 561-689 P618L limits assumed): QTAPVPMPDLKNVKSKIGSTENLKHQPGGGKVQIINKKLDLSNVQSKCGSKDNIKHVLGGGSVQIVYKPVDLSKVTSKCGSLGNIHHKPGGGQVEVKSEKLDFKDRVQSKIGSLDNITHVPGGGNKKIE
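Tau K18 P301L fragment (15 uM unlabeled plus 0.24 uM Alexa 594-labeled) in 100 mM sodium acetate pH 7 with compound, fibrillization induced by 20 uM heparin for 6 hr at 37 C. Thioflavin T (30 uM) added, fluorescence read after 1 hr (ex 450, em 510 nm).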
Tau fluor cs – Counterscreen qHTS for Inhibitors of Tau Fibril Formation, Fluorescence Polarization; tau K18 P301L (four-repeat tau fragment) Alexa594 fluorescence, heparin fibrillization; Potency, µM (highest dose often 57.7 µM), without a hit: top-dose activity change, negative = decrease; 280,000 compounds, 0.93% hits; further: potency means the concentration at half of the fitted maximal effect; nearly all actives have a fitted effect of over 55% in size
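Human K18 P301L tau (15 uM unlabeled plus 0.24 uM Alexa 594-labeled, final) in 100 mM sodium acetate pH 7 was mixed with compound and 20 uM heparin and incubated 6 hr at 37 C.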
Tau FP inhib – qHTS for Inhibitors of Tau Fibril Formation, Fluorescence Polarization. K18 P301L tau heparin fibrillization, Alexa594 FP, 6 h. Potency, µM (top dose mostly 57.7 µM), inactives show at the top dose activity, negative = inhibition, usual class: inhibitors. 280,000 compounds, 0.39% hits; further: potency means the concentration at half of the fitted maximal effect; nearly all actives have a fitted effect of over 55% in size
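Recombinant K18 P301L […], labeled with Alexa 594 at 0.24 uM over 15 uM unlabeled; heparin inducer 20 uM final; 37 C, 6 hr; FP endpoint.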
* marks the source's active call; other numbers are inactive results; ? = inconclusive; · = not tested or not shown; [ ] = another dose, or the depositor's remark. Unless noted, the call rests on the fitted dose curve; in most records, active means well fitted curve in the direction sought with a large enough effect; inconclusive means small, poorly fitted or top-dose-only effect, or another doubt; inactive means no such curve, though single readings can be large; an effect the other way counts as inactive or inconclusive. Unless noted, on the % scale 0 is the no-effect control and ±100 the full control effect.

SMILES | Sfp PPTase inh | Coupling enz | Tau ThT inhib | Tau fluor cs | Tau FP inhib
CCCc1nc2c(sc3nc4c(cc32)COC(C)(C)C4)c(=O)n1CCN(C)C | 10.7% | -0.1 | 3.3% | 0.4% | -1.6%
COc1ccc(/C=N/NC(=O)c2ccc(NC(=O)C3CCCCC3)cc2)cc1O | 79.4µM* | · | · | · | ·
COC(=O)C1=C(C)NC2=C(C(=O)c3ccccc32)C1c1cccc(OC)c1 (stereo not given) | 11.1% | 0.1 | · | -11.8% | 11.6%
O=C(N/N=C/c1ccc(O)cc1)c1cccc(N/N=C/c2ccc(O)cc2)c1 | 5.4% | -1.6 | 5.01µM* | 14.1µM*[quencher] | 4.7%
CC1CCN(S(=O)(=O)c2nnc(NC(=O)c3ccc(C(C)C)cc3)s2)CC1 | · | · | 2.82µM* | ? | ?
O=C1C2C3C=CC(C3)C2C(=O)N1/N=C/c1ccc(-c2ccccc2[N+](=O)[O-])o1 (stereo not given) | 5.7% | -17.4 | ? | -12.5% | 5.5%
Cc1ccc(NC(=O)C2CCCN2S(=O)(=O)c2ccc3nc(-c4ccccc4)[nH]c3c2)cc1F (stereo not given) | · | · | -10.6% | 28.2µM*[quencher] | ?
COc1cccc(CC(=O)N2CCc3nc(-c4ccccc4)c4c(c3C2)CO[C@@H](C)C4)c1 | 0.2% | 0.1 | -9.0%[11.5 µM] | -11.4%[11.6 µM] | 1.0%[11.6 µM]
Cc1ccc(/C=C2/Sc3ccc(C(=O)NCCN4CCOCC4)cc3NC2=O)cc1 | -10.3% | · | · | · | ·
O=C(c1ccccc1)N1CCC(c2nc3ccccc3o2)CC1 | · | · | -10.6% | -11.9% | 3.4%
CCn1cc(C(=O)N(C)c2cc(C)ccc2C)c2cc(OC)c(OC)cc2c1=O | · | · | -2.0% | -3.8% | -2.9%
CC(=O)N1CCn2c3c(c(=O)c4cc(C)ccc42)CCC31 (stereo not given) | -19.5% | -42.3* | 25.1µM* | ? | ?
O=[N+]([O-])c1ccc2nc(/C=C/c3ccc(Cl)cc3)[nH]c2c1 | -14.3% | -16.3 | 12.6µM* | ? | -1.5%
Cc1ccc(NS(=O)(=O)c2cc(NC(=O)c3ccc4c(c3)NC(=O)CS4)ccc2C)c(C)c1 | 10µM* | 0.8 | 11.2% | ? | ?
c1ccc(Nc2scc(-c3ccccc3)[n+]2Cc2ccco2)cc1 | 20µM* | -4.3 | ? | ? | 1.3%
COC(=O)C1(C(=O)OC)C[C@@H]2CON=C2[C@H]1c1ccccc1 | -10.1% | -0.7 | -8.4% | -22.2% | ?
O=[N+]([O-])c1ccccc1/C=C\C=N\N1CCN(c2ccccc2)CC1 | 10.5% | 1.9 | 12.6µM* | ? | 13.8%
CCOc1[nH]c(/N=C/c2ccco2)c(C#N)c1C#N | 44.7µM* | -4.7 | ? | -26.0% | ?
CC(=Nc1ccc(Br)cc1)c1sc2ccccc2c1O | 31.6µM* | -6.5 | ? | ? | 2.9%
CC1(C)CC(=O)C2=C(C1)N(Cc1ccco1)C(=O)C2(NC(=O)c1cccnc1)C(F)(F)F (stereo not given) | 22.4µM* | -0.3 | -18.3% | -9.6% | -2.6%
N#C/C(=N\Nc1ccc(Cl)cc1)C(=O)c1ccsc1 | 7.6% | -0.2 | 5.01µM* | ? | 3.1%
O=C(Nc1ccc2c(c1)OCCO2)c1cccc(Cl)c1 | -3.6% | -4.2 | · | · | ·
CC(C)Cc1nc(N2CCN(C(=O)c3ccco3)CC2)c(C#N)c2c1CCC2 | 44.7µM* | 0.3 | ? | -4.1% | 0.1%
O=C(c1ccco1)c1coc2c1cc(O)c1ccccc12 | -7.8% | -31.0* | 3.55µM* | ? | -0.7%
O=C(O)CCC(=O)c1cccc2ccccc12 | -1.1% | -0.8 | 3.8% | 9.5% | 1.2%
SMILES | Sfp PPTase inh | Coupling enz | Tau ThT inhib | Tau fluor cs | Tau FP inhib
COc1ccccc1CNC(=O)C1CCN(C2=NS(=O)(=O)C(c3ccc(C)c(C)c3)=C2C)CC1 | · | · | ? | 12.0% | -0.5%
Cc1ccc(OCc2nnc(SCC(=O)O)n2N)cc1 | -11.3% | 1.6 | -0.6% | 0.6% | 1.2%
COc1ccc(C2=CSC(/N=C/c3ccc(F)cc3)=NN2)cc1 | 28.2µM* | 0.0 | 14.1µM* | ? | -3.7%
O=C(c1cccc(Cl)c1)n1nc(-c2ccco2)nc1NCc1cccs1 | · | · | ? | -24.2% | -5.0%
O=C(Nc1ccccc1[N+](=O)[O-])c1csnn1 | · | · | -3.9% | -7.3% | -3.7%
CN(C)c1ccc(N=Cc2nc(-c3ccccc3)oc2OC(=O)c2ccccc2)cc1 | 4.6% | -0.6 | ? | -3.9% | -8.3%
CCOc1cc2c(C#N)c(N3CCOCC3)nc(N)c2c(N)n1 | 0.7% | -47.9* | -14.5% | -13.3% | 7.1%
O=C(NCc1ccccn1)c1ccc(/C=N/O)nc1 | 50.1µM* | -0.4 | -10.1% | -7.6% | -12.4%
CN(C)CC/C=C1\c2ccccc2COc2ccc(CC(=O)O)cc21 | 2.4% | · | · | · | ·
CC(=O)CSc1nsc(SCC(C)=O)c1C#N | -14.7% | 3.0 | 15.8µM* | -28.5% | ?
Cn1nc(-c2ccc(Cl)cc2)cc1NC(=O)Nc1ccccc1 | 0.2% | -1.5 | 13.6% | ? | ?
COc1cccc(CNC(=O)Cn2c(=O)ccc3cc(S(=O)(=O)N4CCC(C)CC4)ccc32)c1 | · | · | -0.9% | -20.8% | -16.2%
Cc1noc(-c2ccc(NC(C)c3ccccc3)c([N+](=O)[O-])c2)n1 (stereo not given) | · | · | 7.0% | -2.0% | 14.8%
Cc1nnc2n(C3CCCCC3)c(=O)c3c4c(sc3n12)CCC4 | 13.4% | -1.4 | 12.6µM* | 14.1µM*[quencher] | 6.4%
COc1cc2c(cc1OC)CN(c1ccc3ccccc3n1)CC2 | 56.2µM* | 0.4 | · | · | ·
COC(=O)c1ccc(C(NC(=O)OCc2ccccc2)/C(=C/[C@@H](C)C(=O)N(C)Cc2ccccc2)c2cccnc2)cc1 (stereo not given in full) | 21.6% | 1.4 | 0.4% | 0.1% | 5.6%
Cc1cc(SCC(=O)N/N=C/c2ccc(O)c(O)c2)c(C)cc1Br | ? | 0.7 | ? | 14.1µM*[quencher] | 18.0%
COc1ccc(/C=C/C(=O)Nc2ccc3nc4c(c(Nc5ccc(OC)c(OC)c5)c3c2)CCCC4)cc1 | · | · | 25.1µM* | 15.8µM*[quencher] | -4.5%
COc1ccc(C2NC(=O)N(C)C3=C2C(=O)N(c2ccc(F)cc2)C3)cc1 (stereo not given) | · | · | -1.4% | -6.2% | 0.4%
COc1cc(NC(=O)c2c(C)oc3ncnc(N4CCCCC4)c23)cc(OC)c1 | · | · | -5.4% | -14.1% | -2.3%
COc1cc(/C=C2\SC(=Nc3ccccc3)N(CCc3c[nH]c4ccccc34)C2=O)ccc1OC(C)C(=O)O (stereo not given) | -27.3% | 0.8 | ? | ? | -12.4%
Fc1ccc(Nc2nc(SCc3cccc(F)c3)nc3ccccc23)cc1 | · | · | 28.8% | ? | 14.1µM*
Cc1ccc2c(c1)C(c1ccc(F)cc1)N(C(=O)COc1ccc(Cl)cc1Cl)CC(=O)N2 (stereo not given) | · | · | -11.0% | -18.8% | -9.4%
